Sampled rows, rich in hits. Any-hit rate of the full collection: about 21%.
D3 antag: qHTS of D3 Dopamine Receptor Antagonist: qHTS; D3R cells, DiscoveRx beta-arrestin luminescence, antagonist mode; stronger effect = lower value; max response, negative = inhibition, %; 360,000 tested, 2.5% active; AID 652054, 2013; in the data active means max response below about -50%; inconclusive means no clear call, values can overlap the other calls
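Cells plated overnight at 1500 cells/well, then exposed to library compounds with dopamine controls for 90 minutes at 37 degrees C. DiscoveRx reagent added for 30–60 minutes at room temperature; luminescence read, quantitative HTS format.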
D3 ag: qHTS of D3 Dopamine Receptor Agonist: qHTS; AID 652048, 2013; 410,000 tested, 0.58% active; max activation, %; D3R DiscoveRx beta-arrestin cells, luminescence, 90 min; D(3) dopamine receptor (Homo sapiens), P35462; in the data active means max activation above about 30%
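Agonist mode: compounds and dopamine controls were applied to plated cells for 90 min at 37 degrees C after an overnight attachment at 1500 cells/well. Luminescent read-out followed 30 - 60 minutes at room temperature with DiscoveRx detection reagent.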
DT40 TDP1 no CPT: qHTS for Inhibitors of human tyrosyl-DNA phosphodiesterase 1 (TDP1): qHTS in cells in absence of CPT. DT40 Tdp1-/- hTDP1 cells, no CPT, ATP luminescence, 48 h. Potency, µM (highest dose often 46.2 µM), actives largely listed as inhibitors. 420,000 tested, 15% active; further: nearly all actives have a fitted effect of over 55% in size
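Readout: luminescence from CellTiter-Glo after 30 min in the dark at RT. Cells: DT40 Tdp1-/- with stable hTDP1, 400/well. Exposure: compounds alone, ≥48 hr, 37 °C.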
IL1B secr inh: qHTS for Inhibitors of Inflammasome Signaling: IL-1-beta AlphaLISA Primary Screen. THP-1 LPS/ATP IL-1B secretion, AlphaLISA, 16 h; stronger effect = lower value. activity change, % at 57.5 µM. 360,000 tested, 4.7% active; in the data active means activity change below about -50%; inconclusive means mostly about -30% to -49%
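Secreted IL-1B measured by AlphaLISA bead assay after 16 h compound exposure of THP-1 cells; compounds (final up to 57.5 uM) added 1 h before LPS (250 ng/mL) and ATP (1.25 mM) stimulation; lower signal means less secretion.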
ClpP mod: qHTS Assay for Activators of ClpP; Potency, µM (series often up to 57.5 µM); 340,000 tested, 1.9% active; purified B. subtilis ClpP, FRET peptide cleavage, 20 min; ATP-dependent Clp protease proteolytic subunit (Bacillus subtilis (strain 168)), P80244; active means well fitted falling curve with a large enough effect; inconclusive means small, poorly fitted or top-dose-only effect; inactive means no such curve, though single readings can be large or run the other way; further: the source files actives as falling curves though it sought activators and does not explain the sign; nearly all actives have a fitted effect of over 65% in size
Target sequence (P80244 whole entry, looked up): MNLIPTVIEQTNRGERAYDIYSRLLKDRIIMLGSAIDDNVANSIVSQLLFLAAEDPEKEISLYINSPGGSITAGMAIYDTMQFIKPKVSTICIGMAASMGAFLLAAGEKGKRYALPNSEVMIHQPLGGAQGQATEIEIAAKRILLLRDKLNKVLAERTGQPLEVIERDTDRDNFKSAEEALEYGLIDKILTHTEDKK
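ClpP 10 microg/mL final, pH 8 Tris/KCl buffer with BSA, glycerol, Tween-20; compound pinned in; FRET-FV substrate; RT 20 min; Ex320/Em430; ΔFRET vs ADEP 5.8 microM, DMSO, no enzyme.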
DT40 TDP1 CPT: qHTS for Inhibitors of human tyrosyl-DNA phosphodiesterase 1 (TDP1): qHTS in cells in presence of CPT; chicken DT40 Tdp1-/-;hTDP1 cells + 20 nM CPT, ATP luminescence, 48 h; Potency, µM (highest dose often 46.2 µM), actives largely listed as inhibitors; 420,000 tested, 12% active; further: nearly all actives have a fitted effect of over 55% in size
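Chicken DT40 Tdp1-/- cells complemented with human TDP1, 400 cells/well, exposed to compounds plus 20 nM camptothecin for at least 48 h at 37 C; viability read as ATP content by CellTiter-Glo luminescence.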
Numbers stand for hits; . = inactive; ? = inconclusive; / = no result shown; [ ] = dose if it differs, or a comment. Unless noted, the call rests on the fitted dose curve; in most records, active means well fitted inhibition curve with a large enough effect; inconclusive means small, poorly fitted or top-dose-only effect; inactive means flat fitted curve, though single readings scatter.

SMILES | D3 antag | D3 ag | DT40 TDP1 no CPT | IL1B secr inh | ClpP mod | DT40 TDP1 CPT
Cc1ccc2cc(CN(Cc3ccc4c(c3)OCO4)Cc3nnnn3Cc3ccco3)c(=O)[nH]c2c1 | . | . | ? | -53 | . | 16µM
Cc1nc(CCN2C(=O)c3ccccc3C2=O)cs1 | . | . | . | . | . | .
CCOC(=O)Cn1c(=O)oc2cc(S(=O)(=O)N3CCN(c4cc(C)ccc4C)CC3)ccc21 | / | . | ? | / | . | 18µM
COC(=O)c1cc(OC)c(OC)cc1NCC(=O)Nc1ccc(OC)c(OC)c1 | . | . | 13µM | . | ? | 20.6µM
CCCNC(=O)C1CCN(S(=O)(=O)c2ccc(-c3nn[nH]n3)cc2)CC1 | . | . | 0.01µM | . | . | 12µM
COc1ccc(-c2nn3c(=O)cc(CN4CCN(C(=O)/C=C/c5ccccc5)CC4)nc3s2)cc1 | / | . | ? | / | . | .
COc1ccc2cc(C(=O)N3CCN(c4ccccc4OC)CC3)[nH]c2c1 | . | . | . | . | . | ?
CCN(CC)S(=O)(=O)c1ccc2c(c1)c(=O)c(C(=O)N1CCN(c3ccc(OC)cc3)CC1)cn2C | / | . | ? | / | . | .
CCOc1ccc(NC(=S)Nc2ccccc2C2CC2)cc1 | . | . | 4.1µM | . | / | 5.8µM
CN(C)c1c(Cl)cc(/C=C/c2ccnc3ccccc23)cc1Br | / | / | 3.5µM | / | . | 4.5µM
O=C(Nc1cccc(S(=O)(=O)N2CCCCC2)c1)c1ccc([N+](=O)[O-])o1 | . | . | 4.1µM | -92 | . | 6.5µM
COC(=O)/C(=C\Nc1ccccc1N)c1ncc(C(F)(F)F)cc1Cl | . | . | ? | . | . | .
Cc1cccc(-c2ocnc2C(=O)Nc2ncc(C)s2)c1 | . | . | . | . | . | .
Cc1ccc(-c2nc(=Nc3c(C)cc(C)cc3C)sn2-c2ccccc2)cc1 | / | / | 2.24µM | / | . | 5.01µM
Cc1cc(NC(=O)Nc2ccc3c(ccn3C)c2)sn1 | . | . | ? | -100.2 | . | ?
OC(COC(c1ccccc1)c1ccccc1)CN1CCN(c2cccc(Cl)c2)CC1 (configuration not stated) | . | . | ? | ? | . | 21µM
c1cc(-c2cc3cc(N4CCOCC4)ccc3o2)cs1 | . | . | . | . | . | .
OCCCn1c(-c2ccccc2)csc1=Nc1ccccc1 | . | . | 16.4µM | . | / | 23.1µM
Cc1ccccc1C(=O)NC1CCN(Cc2ccccc2)CC1 | . | . | . | . | / | .
CCN(CC)S(=O)(=O)c1ccc(N2CCCCC2)c(C(=O)Nc2ccccc2N2CCOCC2)c1 | . | . | 9.2µM | . | . | 10µM
C[C@H](c1ccccc1)N1C[C@@H](COCc2ccccc2)Oc2cc(N3CC[C@@H](O)C3)ccc2S1(=O)=O | . | . | 23µM | . | . | 21µM
O=C(O)C(C(O)c1ccccc1)[n+]1ccccc1 (configuration not stated) | ? | . | . | . | . | .
CCC1CN(CCNC(=O)c2cccnc2OC)Cc2cc(OC)ccc2O1 (configuration not stated) | / | / | ? | / | / | .[9.04 µM]
CCCCN(C)C(=O)C1CCCN(c2ncnc3onc(C)c23)C1 (configuration not stated) | / | . | 1.84µM | / | . | 5.17µM
